According to the supplement of paper PMC3334620:
The full ranking holds about 33,000 sequences; the median of “E-score (-0.5 to 0.5)” is about -0.056, and the highest 2% start at about 0.38. The entries come from a sample that favours the highest values as a whole.

biological target: Stb4 (UniProt P50104); test: PBM E-score (8-mer binding enrichment) (E-score (-0.5 to 0.5)); higher = stronger / more preferred TF binding; details: protein concentration: 200 nM; construct: GST-DNA-binding domain
Description: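 Universal 'all 10-mer' protein binding microarrays (Agilent AMADID 015681) probed with GST-tagged S. cerevisiae TFs (full-length or DBD) made by in vitro transcription/translation (PURExpress), about 100-200 nM. Bound TF was detected with fluorescent anti-GST. Each ungapped 8-mer (which stands for itself and its reverse complement) is scored by the PBM enrichment score (E-score), a modified Wilcoxon-Mann-Whitney statistic from -0.5 to +0.5, computed with the Universal PBM Analysis Suite. Scale: above 0.35 generally sequence-specific binding.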

Chain of UniProt P50104 (P50104 whole entry, the tested form may be a part): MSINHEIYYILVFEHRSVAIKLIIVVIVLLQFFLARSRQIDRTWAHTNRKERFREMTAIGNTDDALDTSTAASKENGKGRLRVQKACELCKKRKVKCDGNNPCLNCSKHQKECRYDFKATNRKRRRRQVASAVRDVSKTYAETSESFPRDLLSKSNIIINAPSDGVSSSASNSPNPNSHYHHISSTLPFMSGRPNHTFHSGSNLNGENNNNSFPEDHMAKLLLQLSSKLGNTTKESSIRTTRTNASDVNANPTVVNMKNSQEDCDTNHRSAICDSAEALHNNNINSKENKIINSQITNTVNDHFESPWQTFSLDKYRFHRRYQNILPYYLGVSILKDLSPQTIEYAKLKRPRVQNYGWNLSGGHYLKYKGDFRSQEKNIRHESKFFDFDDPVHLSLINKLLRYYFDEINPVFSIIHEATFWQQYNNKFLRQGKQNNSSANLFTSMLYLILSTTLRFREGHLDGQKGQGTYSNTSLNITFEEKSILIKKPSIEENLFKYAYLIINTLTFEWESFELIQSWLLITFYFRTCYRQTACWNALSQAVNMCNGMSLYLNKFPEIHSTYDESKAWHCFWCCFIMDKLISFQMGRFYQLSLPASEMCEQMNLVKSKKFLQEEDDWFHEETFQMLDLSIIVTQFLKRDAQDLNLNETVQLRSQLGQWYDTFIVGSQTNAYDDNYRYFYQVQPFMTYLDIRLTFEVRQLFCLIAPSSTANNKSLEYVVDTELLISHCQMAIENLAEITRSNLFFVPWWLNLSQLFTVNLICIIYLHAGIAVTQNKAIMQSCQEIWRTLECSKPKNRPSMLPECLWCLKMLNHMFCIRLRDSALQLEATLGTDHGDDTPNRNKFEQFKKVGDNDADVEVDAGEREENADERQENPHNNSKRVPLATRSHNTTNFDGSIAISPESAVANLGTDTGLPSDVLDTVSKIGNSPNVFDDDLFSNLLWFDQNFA

Sequence | PBM E-score
AGATTCCT | -0.216
GCAGCCGA | 0.396
CTACGGAA | 0.222
CGTGACTA | -0.158
CCGAACAA | 0.425
AGTCGGCC | 0.168
ACGAAATA | -0.111
CCTCGGCC | 0.313
ACGGAAGG | 0.313
TGCCACCA | -0.374
CAACATCC | 0.213
AGGATATC | 0.0132
ACGATACG | -0.314
GCACGGCA | 0.109
GCGAAGTA | -0.0361
AGAGATTC | -0.00647
AACGGATT | 0.155
GACGGATC | 0.265
AGCGGATC | 0.255
ATGCTGTC | -0.134
AGGTTCCG | 0.383
CCGAAAGC | 0.377
ATAATCAT | -0.0964
ACTGATCT | -0.0326
GCTGGGAC | -0.117

Sequence | PBM E-score
TAAAACAA | -0.199
CCGAAAAC | 0.41
CATCCGCG | 0.285
CCCGAGCC | 0.438
AGCCGAGG | 0.437
AGCCATTA | 0.0954
CCAAGTAC | -0.196
TAACTTCA | -0.143
AGGCCCGA | 0.233
CCGAAGTC | 0.417
AAAGTGAC | -0.123
AGGGAAGA | -0.277
CGGGCCGA | 0.435
CTACCCGA | 0.464
CACGCCAG | -0.0642
TAACCGCA | 0.154
GGGAAGCA | 0.0636
GTTTCCAA | -0.1
TGGATACA | -0.147
GATTGCGC | -0.00733
CTCGTAGA | -0.246
AAACCGAA | 0.259
ACCATCCC | 0.0842
AGGAAACA | -0.0661
GAGGAATC | -0.07

Sequence | PBM E-score
TAGCCGAA | 0.446
AGGTCCCG | 0.325
ACGAGGTC | -0.278
ATGCCAAA | -0.302
GCCGGACA | 0.154
TCGGGGCA | 0.226
ACGAAGGC | -0.0627
GACCCATC | 0.0784
CGGAGGAG | 0.209
CAACTCAA | -0.0984
AATCCGCA | 0.157
CTCTCAGC | -0.362
CAATGTAA | 0.112
CCGAATCC | 0.427
AGACTATG | -0.17
CAATTTCG | 0.0914
AGCTGGAT | -0.0862
CCCGGGTA | 0.407
GCCGAAGA | 0.362
CGCGAAAG | -0.185
GGTCGGAC | 0.144
CCCACTCG | 0.0329
CATGGGCG | -0.0118
CTGACGCA | -0.298
GTCAGCGA | -0.138

Sequence | PBM E-score
CAGAGGGC | -0.151
TCACGAAA | -0.0978
CAGCCGCG | 0.151
CCACAGAA | -0.0915
AGCTGATA | -0.047
AGTTCGCA | -0.158
CGCTCGGC | 0.412
ACCCGAGG | 0.427
CCCGAGAG | 0.385
AAAGCCAG | -0.246
CCGAAACC | 0.395
CATCGGAC | 0.259
TATCCCCA | -0.185
ATCGGAGA | 0.272
CATTTCCG | 0.421
GTCGGGAA | 0.377
TCGAAAAA | -0.00854
GGCGGAAC | 0.356
CGGTAGGA | 0.136
ATGGATAA | 0.024
AATACTGG | -0.159
ACGAGCGA | -0.402
GCCGACTA | 0.166
CATCCGGC | 0.397
CGGGAAGC | 0.299

Sequence | PBM E-score
AACTTCCA | 0.132
GTACGCCA | -0.109
ACGGAACA | 0.326
CGAGTGAC | -0.0128
ACGTTCCG | 0.398
ATCAGCAC | -0.139
ATGGGCGC | -0.158
GTTACCGA | 0.366
ACGAACAG | -0.15
AGCCGGCT | 0.238
GGACGGCC | -0.028
ACCGAAGG | 0.243
GGGGTTTA | -0.0416
AGTTTGGG | -0.172
AGCTCCGG | 0.301
TCCGGAAA | 0.439
CTTCGGGA | 0.439
GGGCCCGA | 0.278
TATCCAAA | -0.184
ACCGGTTC | 0.216
TACCCGGA | 0.415
CGGTGGTA | 0.0785
TAGATGCA | -0.222
CTAGGATA | -0.0673
GTTCCGGA | 0.435

Sequence | PBM E-score
GCGGTGCA | -0.283
CTGAGATC | -0.0537
ACGGATAC | 0.407
CCTCGGCG | 0.411
CCGCCGCA | 0.0672
TGCACTAA | -0.112
CGCGACTC | -0.0117
CTTCCGGA | 0.396
GTCGGCGA | 0.126
ACCTAAAG | -0.0577
CGTTAGCA | -0.0245
CCGAGTTA | 0.34
AGGATCCC | 0.0362
CACCCGGC | 0.277
ACCGAATA | 0.215
CCGGTCCC | 0.282
AAGGGTTC | -0.14
GTTCCGAA | 0.479
CTGACTGA | -0.239
AGTTACTA | -0.103
AGCCGATC | 0.313
AATTCAAC | 0.015
AGCTGTGC | -0.148
AGGATATA | -0.0497
GCGGTTAA | 0.17

Sequence | PBM E-score
ACTACCCA | -0.261
AATGTGAT | -0.15
GTACCCTA | -0.206
ACCCAATG | -0.174
ATATTGGA | -0.0099
GTCTAAAA | -0.0585
CTGGAAAA | -0.00258
CTCCGGAC | 0.285
AAGGACTC | 0.127
CCGCTCTA | 0.0787
ACACGAAG | 0.00748
ATCCCGAA | 0.432
ACAGCATC | -0.102
CTCTGCCC | -0.215
GATCAGGA | -0.029
ATACCCTG | -0.0928
CCGGCATC | 0.28
CATTCGGC | 0.409
AAGAGTGG | -0.179
CAATGTCC | 0.00172
GCCGGGAC | 0.28
ATATTCCA | 0.0331
CCCGGGAA | 0.355
CGCTAGAA | -0.154
CCCGCTTA | 0.0362

Sequence | PBM E-score
ACGACCCG | 0.251
CTCCTCGA | -0.284
AGGAGTCG | -0.142
CTTGCCGA | 0.396
ACCAGCCA | -0.0271
CGTCTGCA | -0.122
ACTCGGTA | 0.322
GCTTCCGA | 0.473
GGACCCCA | -0.0727
CCCGAAGA | 0.403
GTCCTCGA | -0.228
CGGAAATA | 0.429
ATTCTCGG | 0.425
CCGTCGTA | -0.0259
ATCTTAAG | -0.187
GCTTTCAC | -0.148
CCGAGCCC | 0.444
CCCGAACA | 0.393
ACGAACTA | -0.194
TCCGAGCA | 0.458
GGCTCGTA | -0.0188
CAGTCCCC | -0.362
ATCACAAA | -0.149
CATCCTAA | -0.079
GGCAAGTA | 0.0793

Sequence | PBM E-score
CTCGGTAA | 0.431
AATCCGTG | 0.172
ACAAGAAC | 0.101
CTCCGGTA | 0.254
CCGAAGAC | 0.374
CACGAGGG | -0.0631
ACGGGGGG | -0.228
AAATCATT | -0.067
CGGGAAGA | 0.401
CCGAGATC | 0.435
ACCACCCT | -0.162
CCCCGATA | 0.145
CAGAGGCC | -0.204
TGACCCAA | -0.235
AGGGCCAT | -0.253
CGCTTCCC | 0.188
GGTTCCGA | 0.468
ACACCGGG | 0.213
CTGGGAAA | -0.168
GAACGGAA | 0.346
